In PubChem BioAssay AID485317 (Broad Institute, 2010) one finds inhibition data, which are given here for 57 molecules.

In all, about 290,000 compounds went through this assay and about 11,000 (3.8%) were called active. Many of the other results were omitted from the sample, so actives are more common in it than they were. A number with no mark means an inactive call.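 Rule for the calls: active = mean replicate inhibition above about 79%, with every replicate also reaching it (limit read from the data); inconclusive = only one of the two criteria met; inactive = mean below limit and not every replicate reaching it.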

For this experiment, the target named is FAD-linked sulfhydryl oxidase ALR (Homo sapiens) (UniProt P55789). In words: inhibitors of human ALR sulfhydryl oxidase, primary screen, biochemical, H2O2 detection, HRP-luminol luminescence, single point (AID 485317). The settings on record: purified ALR, DTT oxidation, hits give high values, concentration not given here.
FAD-linked sulfhydryl oxidase ALR (Homo sapiens), sequence (P55789 whole entry, looked up): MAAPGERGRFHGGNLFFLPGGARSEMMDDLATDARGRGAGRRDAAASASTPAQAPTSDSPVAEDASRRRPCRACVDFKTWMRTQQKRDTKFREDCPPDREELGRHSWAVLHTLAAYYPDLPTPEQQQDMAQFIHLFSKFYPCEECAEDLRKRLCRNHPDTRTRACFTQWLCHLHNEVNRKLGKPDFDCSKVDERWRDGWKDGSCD
Turning to `CCCn1c(CCNc2nc(-c3ccc(OC)cc3)cs2)nc2ccccc21`, the inhibition is 12.7%. For the molecule `CCCc1cc(=O)[nH]c(SCC(=O)Nc2ccc(C(=O)Nc3ccccc3OC)cc2)n1`, the inhibition was -0.142%. As to `COc1ccc(OCC(=O)Nc2cc(C)c(Cl)cc2OC)c([N+](=O)[O-])c1`, the inhibition was -2.93%. For `Cc1ccc(CNC(=O)c2cc(-c3ccccc3C)n(CC3CC(c4cccc([N+](=O)[O-])c4)=NO3)n2)cc1` (configuration not stated), the inhibition is -3.66%.

`Cc1ccc(C)c(NC(=O)CN(C)C(=O)COc2ccc3ccccc3c2)c1`: the inhibition is -13.6%. Regarding `Cn1c(Cc2cccc3ccccc23)nnc1SCC(=O)N1CCN(c2cccc(Cl)c2)CC1`, the inhibition was -3.36%. Then `O=C(NNC(=O)c1cccc(S(=O)(=O)Nc2ccc(Cl)cc2)c1)c1ccc(=O)[nH]c1`, with -5.3%. As for `Cc1cc(NC(=O)COc2ccc([N+](=O)[O-])cc2)no1`, the inhibition is 8.23%. For `Cc1noc(NS(=O)(=O)c2ccc(N/C=C/C(=O)c3ccccc3)cc2)c1C`, the inhibition was 85.4% (active). The figure for `O=C(COC(=O)c1ncc(Cl)c(Cl)c1Cl)NCc1ccccc1` is -2.75%. As for `CCS(=O)(=O)N1Cc2ccccc2CC1C(=O)Nc1ccc(OC)cc1OC` (configuration not stated), the inhibition is -16.1%. `O=C(COc1ccccc1F)NNC(=O)c1cc(Br)ccc1Cl`: the inhibition was -9.96%. In the case of `Cc1cccc(OCC(=O)OCC(=O)Nc2ccc(Cl)cn2)c1`, the inhibition is 0.248%.

Consider `CCOc1cc(-c2cc(-c3ccc(OC)cc3)nc(N)c2C#N)ccc1O`, for which the inhibition is 41.9%. In the case of `O=C(c1cccs1)N1CCC(c2nc3ccccc3s2)CC1`, the inhibition is 98.7% (active). In the case of `C=CCn1c(=S)[nH]c2scc(-c3ccco3)c2c1=O`, the inhibition was 98.3% (active). As for `COc1cc(OC)cc(-c2nc3nc(C)c(CCC(=O)NCc4ccco4)c(C)n3n2)c1`, the inhibition is 0.656%. Then `CCOCCn1[nH]c2ccccc2c1=O`, with 52.9%; and `O=C1CC(c2ccccc2)C(=O)N1c1cccc(O)c1` (configuration not stated), with 14.5%. For `CC(Sc1ccccc1F)C(=O)Nc1cccc(S(=O)(=O)N2CCOCC2)c1` (configuration not stated), the inhibition is -3.71%.

With `CCCc1cc(-c2n[nH]c(=S)n2CC)c2ccccc2n1`, the inhibition is -9.51%. The figure for `O=C(O)c1ccccc1C(=O)NC1=NN(c2ccccc2)CC1` is 98.4% (active). As for `O=C(NCCSc1ncc(-c2ccccc2)[nH]1)c1ccco1`, the inhibition was 4.62%. Then `CCOc1ccc(C(C)=O)cc1COC(=O)CNC(=O)c1cccs1`, with -1.95%; and `O=C(CN1C(=O)c2ccccc2S1(=O)=O)NC1CCCCC1`, with -2.86%. The figure for `CCc1ccc2ncc(C(=O)c3ccccc3)c(N3CCOCC3)c2c1` is 97.1% (active); for `COc1ccc(C2=NN(C(=O)CSc3nnnn3C)C(c3ccco3)C2)cc1` (configuration not stated) it is 3.36%; for `CCc1cccc(NC(=O)COC(=O)C2CCN(c3ccc(C(F)(F)F)cn3)CC2)c1` it is -1.14%. For `O=C(NNC(=O)c1ccc(Cl)nc1)c1ccc(Br)cc1`, the inhibition is -1.29%. With `CN1C(=O)c2ccc(NC(=O)c3c(F)c(F)c(F)c(F)c3F)cc2C1=O`, the inhibition was -3.79%.

Turning to `COc1ccc(CNC(=O)/C(C#N)=C/c2cccc(OC)c2OC)cc1`, the inhibition is 12.6%. Take `Cc1ccc(Nc2nnc(SCc3ccccc3)s2)cc1`: the inhibition was -12.9%. Take `COc1ccc(NC(C)=O)cc1NC(=O)CN1CCN(c2ccccn2)CC1`: the inhibition was -9.42%. With `CC(=O)NCc1ccc(-c2csc(NC(=O)CCCc3nc4ccccc4c(=O)[nH]3)n2)cc1`, the inhibition was -5.1%.

With `O=C(CCc1ccccc1F)N1CCN(c2ccccc2)CC1`, the inhibition is 88% (active). Take `CCNC(=O)c1cccc(NC(=O)C2CC(=O)N(CCc3ccccc3)C2)c1` (configuration not stated): the inhibition was -0.0795%.

Consider `COC(=O)c1ccc(CNC(=O)c2ccc(S(=O)(=O)N3CCCCCC3)cc2)cc1`, for which the inhibition is -5.09%. In the case of `COc1ccc(/C=C/C(=O)c2ccc(NS(=O)(=O)c3ccc(C)cc3)cc2)cc1O`, the inhibition is 82.9% (active). In the case of `COc1ccc(S(=O)(=O)NCCCc2ccccc2)cc1`, the inhibition was -2.65%. The figure for `COc1ccc(Cl)cc1NC(=O)CN(C)C(=O)c1cc2ccccc2cc1OC` is -4.22%; for `Cc1ccc2nnn(Cc3cccc(C(C)(C)C)c3O)c2c1` it is 14.7%.

As to `CC(C)(C)c1ccc(C(=O)NCc2ccco2)cc1`, the inhibition was 1.34%. On to `COc1cc(SC#N)ccc1N=Cc1c(C)[nH]n(-c2ccc(C)cc2)c1=O`, for which the inhibition was 99.6% (active). Regarding `C[C@H](NC(=O)c1[nH]cnc1C(=O)Nc1nccs1)c1ccccc1`, the inhibition was -11.7%. Take `CNC[C@@H]1Oc2c(NS(C)(=O)=O)cccc2C(=O)N([C@@H](C)CO)C[C@H]1C`: the inhibition was 6.23%. Then `COc1ccc(-c2cnc(SCCNC(=O)c3ccc4c(c3)OCO4)[nH]2)cc1`, with 14.2%; and `CCCCCN(C(=O)CCC(=O)OCC(=O)NC1CCC(C)CC1)c1c(N)n(CCCC)c(=O)[nH]c1=O` (configuration not stated), with -10.8%. Consider `CCCCOc1ccc(CSC(=N)N)cc1[N+](=O)[O-]`, for which the inhibition was 99.9% (active). On to `COc1ccc(-c2cn[nH]c2-c2ccc(OC)cc2)cc1`, for which the inhibition was 0.7%. Take `O=C(C1CC(=O)N(C2CCCCC2)C1)N1CCN(c2ccccc2)CC1` (configuration not stated): the inhibition is 68.2%.

For the molecule `CC(C)(C)NC(=O)NCc1ccco1`, the inhibition is 6.08%.

In the case of `O=C(CN1C(=O)NC2(CCOc3ccccc32)C1=O)Nc1cccc([N+](=O)[O-])c1` (configuration not stated), the inhibition is 13.9%. Turning to `COc1ccc(S(=O)(=O)Nc2ccc(O)c(Sc3nc4ccccc4s3)c2)cc1`, the inhibition was 17.5%. On to `Cc1ccc(-c2cc(C(=O)N/N=C/C=C/c3ccccc3)n[nH]2)o1`, for which the inhibition is -7.61%. The figure for `COc1cc(OC)cc(-c2c(-c3ccc(F)cc3)c3cc(-c4ccc5cc[nH]c5c4)ccc3n2C)c1` is 0.122%. Then `COc1ccc(C(=O)OC(C)C(=O)NC2CCCC2)cc1S(=O)(=O)N1CCOCC1` (configuration not stated), with 0.414%; and `O=C(OCC1O[C@@H](OC(=O)c2cc(O)c(O)c(O)c2)[C@@H](OC(=O)c2cc(O)c(O)c(O)c2)[C@@H](OC(=O)c2cc(O)c(O)c(O)c2)[C@@H]1OC(=O)c1cc(O)c(O)c(O)c1)c1cc(O)c(O)c(O)c1` (some centres not stated), with 98.8% (active).
